# Source: PubChem BioAssay
# Shown are actives, neighbours in structure and some others; about 1.3% of the full set was active somewhere.
# LYPLA1 counter: blocks human lysophospholipase 1, a PME1 counter-screen; recombinant LYPLA1, FP-Rh probe fluorescence polarization; inhibition, % at 5.9 µM; 320,000 tested, 0.16% active;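 active = inhibition above the mean of all tested compounds plus 3 SD, set per campaign, cut at about 14% in these data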;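 also: inhibitors block serine hydrolase probe labeling of LYPLA1 so polarization falls; 0% = enzyme with DMSO and 100% = wells lacking LYPLA1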
# Fam108B counter: Fam108B inhibition, counter-screen for RBBP9 inhibitors. recombinant Fam108B, FP-Rh probe fluorescence polarization. inhibition, % at 9.51 µM. 300,000 tested, 0.33% active. AID 1947;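 active = inhibition above the screen mean inhibition plus 3 SD, computed separately per campaign, cut at about 18% in these data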;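 also: inhibitors lower polarization as less probe binds the enzyme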
# PREPL inh: inhibits the human prolyl oligopeptidase-like enzyme. AID 2751. inhibition, % at 5.96 µM. Q4J6C6. 320,000 tested, 0.68% active. recombinant PREPL, fluorescence polarization activity-based probe;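 also: 0% = enzyme with DMSO and 100% = wells lacking enzyme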
# Target sequence (Q4J6C6 whole entry, looked up): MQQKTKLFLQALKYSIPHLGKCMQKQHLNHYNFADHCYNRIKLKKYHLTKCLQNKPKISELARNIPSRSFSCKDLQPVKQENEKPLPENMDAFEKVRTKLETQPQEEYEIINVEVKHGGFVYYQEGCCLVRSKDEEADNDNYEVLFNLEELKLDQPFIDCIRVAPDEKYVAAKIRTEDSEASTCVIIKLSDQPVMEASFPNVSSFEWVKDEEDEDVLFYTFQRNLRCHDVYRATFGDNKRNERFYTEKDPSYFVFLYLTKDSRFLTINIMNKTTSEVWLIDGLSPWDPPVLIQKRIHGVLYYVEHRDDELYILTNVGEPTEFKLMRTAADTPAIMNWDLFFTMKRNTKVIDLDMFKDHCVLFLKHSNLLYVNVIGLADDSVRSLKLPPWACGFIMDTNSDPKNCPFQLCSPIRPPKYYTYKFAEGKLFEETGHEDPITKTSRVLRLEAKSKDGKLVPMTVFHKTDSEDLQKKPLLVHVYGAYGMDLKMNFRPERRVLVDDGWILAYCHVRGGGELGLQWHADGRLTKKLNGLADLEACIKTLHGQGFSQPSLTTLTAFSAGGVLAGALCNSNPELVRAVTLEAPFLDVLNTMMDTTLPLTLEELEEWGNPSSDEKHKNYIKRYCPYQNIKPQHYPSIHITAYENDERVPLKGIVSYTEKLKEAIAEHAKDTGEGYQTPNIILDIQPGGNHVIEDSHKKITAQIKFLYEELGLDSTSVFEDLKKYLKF
# PME-1 primary: PME-1 (human) inhibition. Q9Y570. recombinant PME-1, FP-Rh probe fluorescence polarization. inhibition, % at 5.9 µM. 320,000 tested, 0.53% active;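 active = inhibition above the campaign mean of all compounds plus 3 SD, cut at about 26% in these data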;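 also: competitive labeling of PME-1 active site by serine hydrolase directed probe; 0% = PME-1 with DMSO and 100% = wells lacking PME-1 enzyme; inhibitors block probe labeling so polarization falls and inhibition rises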
# LYPLA2 inh: blocks human lysophospholipase 2, a PME1 counter-screen | O95372 | recombinant LYPLA2, FP-Rh probe fluorescence polarization | inhibition, % at 5.9 µM | 320,000 tested, 0.38% active;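 active = inhibition above the screen-wide mean plus 3 SD, limit set per campaign, cut at about 26% in these data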;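 also: 0% = LYPLA2 with DMSO and 100% = wells lacking LYPLA2 enzyme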
# PREPL inh cf: human PREPL inhibition, confirmation | recombinant PREPL, fluorescence polarization activity probe | inhibition, % at 5.96 µM | 2,000 tested, 67% active | shares compounds with PREPL inh;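 also: 0% = protein with DMSO and 100% = wells lacking protein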
# Numbers without * were called inactive; · = no result shown. Rule as the data show it, unless noted: active = inhibition above about 43%; inactive = the rest.
SMILES,LYPLA1 counter,Fam108B counter,PREPL inh,PME-1 primary,LYPLA2 inh,PREPL inh cf
O=C(CSc1ccsc1[N+](=O)[O-])N1CCN(c2ccccc2)CC1,1.8,0.0,40.6,7.2,5.3,·
CCCN1CCC(N2CCCC(C(=O)O)C2)CC1 (stereo not drawn),-1.5,0.7,1.9,-1.9,-4.0,·
CN1CCN(C(c2cccc(C(F)(F)F)c2)c2nnnn2C(C)(C)C)CC1 (stereo not drawn),1.7,-1.7,43.4*,-4.1,1.0,31.7
O=C(O)c1ccc(N/N=C/c2ccc(-c3cccc(Cl)c3)o2)cc1,8.0,17.4,57.0*,23.6,7.7,55.2*
O=C(COc1cccc(Cl)c1)N/N=C\c1cc2ccccc2nc1Cl,-1.3,-1.0,8.9,-0.7,-4.5,·
CCOc1ccc(N2CC(C(=O)N3CCc4ccccc43)CC2=O)cc1 (stereo not drawn),-2.5,-4.8,10.8,1.2,-0.1,·
COCc1c(C(=O)N/N=C/c2c[nH]c3ccccc23)nnn1-c1nonc1N,1.8,0.7,12.2,2.1,4.7,·
CCN(C(=O)Cn1nnc(-c2ccccc2)n1)C1CCS(=O)(=O)C1 (stereo not drawn),0.7,1.6,5.9,-10.3,1.9,·
CCC(CO)Oc1cc(NCc2ccccc2F)c2ncn(C(C)C)c2c1 (stereo not drawn),3.5,·,35.0,2.5,4.1,·
COc1cc(/C=C2/C(=N)N3OC(C)=CC3=NC2=O)ccc1OC(=O)c1ccco1,-1.2,-0.8,46.3*,1.4,-0.4,60.3*
CC(C)CCNC(=O)C(=O)NCC1OCCCN1S(=O)(=O)c1cccs1 (stereo not drawn),4.3,-0.5,-3.6,-7.5,5.1,·
O=C(C1CC(=O)N(c2ccc3c(c2)OCCO3)C1)N1CCN(c2ccccc2O)CC1 (stereo not drawn),2.6,1.5,45.2*,0.1,11.1,41.0
C[C@H](CO)N1C[C@H](C)[C@@H](CN(C)C(=O)Nc2ccc3c(c2)OCO3)Oc2c(NC(=O)Cc3ccccc3)cccc2C1=O,·,·,15.7,·,·,·
COc1ccc(NS(=O)(=O)c2cc(NC(=O)c3cc(F)c(F)c(F)c3F)ccc2N2CCCC2)cc1,-11.9,-0.3,46.3*,-15.9,-24.0,38.9
O=C(C[C@@H]1C/C=C\C[C@@H](Cc2ccc(F)cc2)C(=O)OC[C@H]2CCCN2C1=O)N[C@H](CO)Cc1ccccc1,·,·,45.2*,·,·,47.0*
COc1ccc(N2CCN(c3nc4c(C)cccn4c(=O)c3/C=C(\C#N)C(N)=O)CC2)cc1,3.1,10.4,53.6*,2.0,4.2,52.6*
Cc1ccc(C)c(Nc2cc(C)nc3ccccc23)c1,-0.5,-4.2,44.4*,-9.4,3.4,38.4
COc1cc(C#N)c(NC(=O)CN2CCN(CCO)CC2)cc1OC,4.7,-0.1,-7.5,-1.5,1.9,·
COc1ccc(/C=C2/SC(=S)N(CCC(=O)O)C2=O)cc1,0.2,3.4,30.5,2.3,-1.5,·
CC(C)CN(C(=O)COC(=O)c1ccc(-c2ccccc2)cc1)C1CCS(=O)(=O)C1 (stereo not drawn),-1.1,-2.4,48.1*,-4.1,-0.1,40.1
COc1ccc(C(=O)Nc2nc(-c3cccs3)cs2)cc1,-11.0,-4.1,9.9,-20.0,-5.2,·
CC(C)=CCC/C(C)=C/CNC(=O)CC1C[C@H](C(=O)N2CCOCC2)[C@@]2(C)c3[nH]c4ccccc4c3CCN2C1=O (stereo partly drawn),·,·,57.2*,·,·,33.1
COc1ccc(CCNC(=O)CCC(=O)N2CCOc3ccccc32)cc1OC,1.1,1.9,-7.4,5.2,-1.3,·
C=C(C)CN(CC)c1nc(N)c2c(N)nc3c(c2c1C#N)CC(=O)N3C12CC3CC(CC(C3)C1)C2,6.8,2.3,27.6,6.9,2.6,·
Cc1cc(N2CCN(C(=O)c3ccco3)CC2)c2ccccc2n1,-1.9,1.7,11.8,0.2,0.4,·
SMILES,LYPLA1 counter,Fam108B counter,PREPL inh,PME-1 primary,LYPLA2 inh,PREPL inh cf
CC(=O)Nc1ccc(C(=O)Cn2c3[n+](c4c(F)c(F)ccc42)CCCCC3)cc1,-0.3,-2.0,47.2*,2.0,-4.1,56.3*
CC(=O)Nc1ccccc1-c1ccc(C)o1,-2.3,-1.2,-5.2,-3.0,4.3,·
CC(Oc1ccc(Br)cc1)C(=O)NC1CCN(Cc2ccccc2)CC1 (stereo not drawn),3.0,-1.6,2.9,-1.2,6.6,·
Cc1cc(=O)[nH]c(SC(C)C(=O)Nc2cccc3ccccc23)n1 (stereo not drawn),3.0,0.6,3.0,-1.8,5.1,·
CC1CCc2c(sc(NC(=O)CSc3ncnc4c3cnn4-c3ccccc3Cl)c2C#N)C1 (stereo not drawn),-1.3,-2.3,-5.2,-2.8,-2.4,·
CCC(CO)Oc1cc(NCc2ccccc2Cl)c2ncn(C(C)C)c2c1 (stereo not drawn),1.0,·,59.7*,12.9,8.7,29.6
COc1cc(C2NCCc3c2[nH]c2ccccc32)ccc1OC(C)C (stereo not drawn),-1.1,2.5,44.0*,0.7,-8.7,40.8
CC(=O)Nc1ccc(OCC(O)CN2CCN(c3ccc(C)c(Cl)c3)CC2)cc1 (stereo not drawn),5.4,-5.3,44.5*,-4.9,8.8,39.2
Cc1ccc(SCCc2cc[n+](CC(=O)c3ccccc3)cc2)cc1,1.6,-2.1,34.3,-1.2,1.1,·
CC(=O)Nc1ccc(C(F)(F)F)cc1Cl,-1.8,5.7,0.6,-0.6,4.6,·
COc1cccc(Nc2nc(-c3cccs3)nc3ccccc23)c1,-26.4,-23.9,1.9,-40.8,-30.4,·
CC(C)N(CCO)C(=O)CCc1nnc(Cc2cccc(C(F)(F)F)c2)o1,-0.6,-2.2,15.1,2.1,-1.6,·
O=C(N/N=C/c1ccncc1)c1cc2c(ccc3ccccc32)o1,-16.2,-9.2,-2.5,-27.8,-7.8,·
O=C(C[C@H]1C/C=C\C[C@@H](Cc2ccc(F)cc2)C(=O)OC[C@H]2CCCN2C1=O)N[C@@H](CO)Cc1ccccc1,·,·,60.2*,·,·,51.2*
COc1ccc(Oc2nc3c(C)cccn3c(=O)c2/C=C(\C#N)C(N)=O)cc1,-4.1,2.4,15.6,0.5,-0.9,·
C(=N\Nc1ncnc2ccccc12)/c1ccccc1,0.4,1.6,45.0*,9.6,-2.0,20.7
C=CCNC(=O)/C(C#N)=C/c1c(N2CCN(c3ccc(OC)cc3)CC2)nc2c(C)cccn2c1=O,-3.2,7.7,57.1*,3.4,8.4,49.5*
CC(NC(=O)/C=C/c1ccc(Br)cc1)c1ccc(Cl)cc1 (stereo not drawn),0.5,-1.8,4.7,-4.7,-4.7,·
CCOc1cc(N2CCOCC2)c(OCC)cc1NC(=O)CN1C(=O)NC(Cc2ccccc2)C1=O (stereo not drawn),0.2,3.6,54.1*,-10.7,2.1,56.0*
COCCn1c(CN(C)Cc2ccccc2)nc2c1c(=O)n(C)c(=O)n2C,-1.6,-0.2,53.0*,-4.0,8.5,36.6
COC(=O)CCC(=O)OC1(C)C(=O)C2=CN(C3CC3)C(c3ccc(OC)cc3)=CC2=C(Br)C1=O (stereo not drawn),3.0,3.4,74.6*,7.9,1.9,68.9*
CCOC(=O)C(C)On1c(-c2ccc(Cl)cc2)nc2ccc([N+](=O)[O-])cc21 (stereo not drawn),-3.9,4.5,31.4,18.8,-9.3,·
CCC(CO)Oc1cc(NCc2ccccc2C(F)(F)F)c2ncn(C(C)C)c2c1 (stereo not drawn),·,·,47.8*,·,·,19.5
